Holding throughout (assay): qHTS profiling for inhibitors of Plasmodium falciparum proliferation (AID 504749); also: nearly all actives have a fitted effect of over 60% in size
What all share (settings): P. falciparum in erythrocytes, SYBR Green DNA, 72 h; series mostly up to 28.7 µM
Background: In qHTS, concentration-response curves come from the screen itself.

In assay [1] the test system is 7G8. A digest of the protocol: (§1)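 Three-day growth assay of blood-stage parasites in erythrocytes (0.3% parasitemia, 2.5% hematocrit) at 37 C, 5% CO2, quantified by SYBR Green DNA staining after overnight detergent lysis.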
Assay [2] concerns CP192. A digest of the protocol: as §1
In assay [3] the test system is CP201. A digest of the protocol:
as §1

In assay [4] the test system is CP203. A digest of the protocol: as §1
Assay [5] concerns CP211. A digest of the protocol:
as §1

Assay [6] relates to CP237. Put shortly:
as §1

Assay [7] has as its system CP247. Put shortly: as §1
In assay [8] the test system is AA1029. A digest of the protocol: as §1
Assay [9] has as its system ATS189. Put shortly:
as §1

Assay [10] relates to ATS95. A digest of the protocol:
as §1

The subject of assay [11] is C2A. A digest of the protocol:
as §1

For assay [12], the system named is CP185. Put shortly:
as §1

For assay [13], the system named is CP191. Put shortly:
as §1

Assay [14] concerns CP194. A digest of the protocol: as §1
In assay [15] the test system is CP217. Put shortly:
as §1

Assay [16] relates to CP238. Put shortly: as §1
In assay [17] the test system is CP250. A digest of the protocol: as §1
The subject of assay [18] is CP252. A digest of the protocol: as §1
The test system of assay [19] is AS120. A digest of the protocol:
as §1

In assay [20] the test system is CP215. A digest of the protocol:
as §1

Inconclusive results are not listed. Calls of active or inactive are those of the source. Calls follow the shape of the dose curve; as a rule, active = well fitted inhibition curve with a large enough effect; inconclusive = small, poorly fitted or top-dose-only effect; inactive = flat fitted curve, though single readings scatter.
Potency is read from the fitted curve at half-maximal effect.

`Cn1c(O)c(N=NC(N)=S)c2ccccc21`: the Potency is 12.6 µM (active) in assay [1], 11.2 µM (active) in assay [6] and 8.91 µM (active) in assay [7]. For the same molecule, the Potency entry in assay [2], in assay [3], in assay [4] and in assay [5] was “inactive” throughout.

For the molecule `COc1ccc2nc(NC(=O)Nc3ccccc3)sc2c1`, the Potency in [1] was 10 µM (active). Moreover, the Potency entry in [8], in assay [9], in assay [10], in assay [11], in assay [12] and in assay [13] was “inactive” throughout. For the same molecule, the Potency result in [2], in assay [14], in assay [3], in [15], in assay [6] and in assay [16] was “inactive” in each case. Moreover, the Potency result in [17] and in [18] was “inactive” in each case.

For `CC(=O)Nc1ccc(NC(=S)NC(=O)c2ccc(C(C)(C)C)cc2)cc1`, the Potency in [1] is 8.91 µM (active). The Potency entry in assay [19], in [9], in assay [11], in assay [12], in assay [13] and in assay [2] was “inactive” in each case. Also, the Potency result in assay [14], in assay [3], in assay [4], in assay [5], in [20] and in assay [15] was “inactive” each time. The Potency result in assay [16], in [7], in [17] and in assay [18] was “inactive” in each case.

Regarding `CN(C)C(=O)CCSC(SCCC(=O)O)c1cccc(/C=C/c2ccc3ccc(Cl)cc3n2)c1` (configuration not stated), the Potency is 8.91 µM (active) in assay [1] and 10 µM (active) in assay [19]. The Potency entry in [2], in assay [3], in [4], in assay [5], in assay [20] and in assay [17] was “inactive” each time.

As for `CC(=O)c1ccc2c(c1)N(CCCN1CCN(CCO)CC1)c1ccccc1S2`, the Potency is 7.08 µM (active) in assay [1]; 8.91 µM (active) in assay [8]; 10 µM (active) in [12]; 11.2 µM (active) in assay [13]; 10 µM (active) in [15]; 11.2 µM (active) in [6]. Besides, the Potency in assay [7] was 11.2 µM (active); in assay [18], 10 µM (active).

Regarding `c1ccc2c(c1)Sc1ccccc1N2CCN1CCCC1`, the Potency in [1] is 7.08 µM (active); in [8] it was 7.94 µM (active); in assay [19], 7.08 µM (active); in assay [9], 8.91 µM (active); in assay [10], 8.91 µM (active); in assay [12] it was 10 µM (active). Further, the Potency in [14] is 13.5 µM (active); in assay [3], 13.5 µM (active); in assay [5], 13.5 µM (active); in assay [20] it was 12 µM (active); in [15], 7.08 µM (active); in assay [6], 5.01 µM (active). The Potency is 11.2 µM (active) in [16], 7.08 µM (active) in assay [7], 11.2 µM (active) in assay [17] and 11.2 µM (active) in [18].

For the molecule `CCN(CC)CCC(=O)N1c2ccccc2Sc2ccc(Cl)cc21`, the Potency in assay [1] is 8.91 µM (active). Further, the Potency result in assay [9], in [2] and in assay [3] was “inactive” throughout.

Regarding `OCc1ccccc1`, the Potency in assay [1] was 2.82 µM (active); in assay [17], 10 µM (active). Further, the Potency entry in assay [8], in assay [11], in [12], in assay [2], in assay [14] and in assay [3] was “inactive” in each case. The Potency result in [5], in assay [16] and in [18] was “inactive” in each case.

In the case of `O=P(O)(O)OP(=O)(O)O`, in [1], the Potency is 10 µM (active). In addition, the Potency result in [10], in assay [11], in assay [12], in [13], in [2] and in assay [14] was “inactive” throughout. Also, the Potency entry in assay [3], in assay [4], in assay [5], in [20], in [6] and in assay [7] was “inactive” throughout. Further, the Potency result in [17] is “inactive”.

On to `COc1ccc(/C=C/C(=O)O)cc1`, for which the Potency entry in assay [1], in [8], in [19], in assay [9], in assay [11] and in assay [12] was “inactive” throughout. Further, the Potency result in assay [13], in [2], in assay [14], in assay [3], in assay [4] and in assay [5] was “inactive” throughout. Further, the Potency entry in [20], in [15], in assay [6], in [16], in assay [7] and in assay [17] was “inactive” throughout. Besides, the Potency entry in assay [18] was “inactive”.

For the molecule `O=C(c1cc2ccccc2o1)N1CCN(Cc2ccccc2)CC1`, the Potency in assay [1] was 7.94 µM (active); in [19], 8.91 µM (active). The Potency entry in assay [11], in assay [2] and in assay [16] was “inactive” throughout.

Consider `CC(C)(C)CC(C)(C)c1ccc(OCCO)cc1`, for which the Potency entry in assay [8], in assay [19], in [9], in assay [10], in assay [11] and in assay [12] was “inactive” in each case. The Potency entry in assay [13], in assay [2], in assay [14], in assay [3], in assay [4] and in assay [5] was “inactive” throughout. In addition, the Potency entry in assay [20], in [15], in assay [6], in assay [16], in assay [7] and in assay [17] was “inactive” throughout. Moreover, the Potency entry in assay [18] was “inactive”.

As for `O=C(CCCN1CCC(C(=O)c2ccc(F)cc2)CC1)c1ccc(F)cc1`, the Potency in assay [1] is 11.2 µM (active); in assay [13], 2 µM (active). The Potency result in assay [8], in assay [19], in assay [11], in assay [12], in assay [2] and in assay [3] was “inactive” throughout. The Potency result in assay [5], in assay [20], in assay [15], in assay [16], in assay [17] and in assay [18] was “inactive” in each case.

In the case of `O=c1n(CC2CO2)c(=O)n(CC2CO2)c(=O)n1CC1CO1` (configuration not stated), the Potency in assay [1] is 12.6 µM (active). Further, the Potency result in assay [19], in assay [9], in assay [3], in assay [5], in assay [20] and in assay [15] was “inactive” each time. In assay [16], the Potency entry is “inactive”.

For `CCN(CC)CCOC(=O)c1cccnc1`, the Potency result in assay [1], in assay [8], in assay [19], in [9], in assay [11] and in [12] was “inactive” each time. In addition, the Potency entry in assay [2], in assay [14], in [4], in assay [5], in [20] and in assay [15] was “inactive” each time. In assay [18], the Potency result was “inactive”.

Consider `CCCCCCCCCCCCCCCCOCCOCCOCCOCCOCCOCCOCCOCCOCCOCCOCCOCCOCCOCCOCCOCCOCCOCCOCCOCCO`, for which the Potency in assay [1] was 5.62 µM (active); in [19] it was 14.1 µM (active); in assay [10] it was 11.2 µM (active); in [6], 7.08 µM (active).

With `N=C(N)c1ccc(/C=C/c2ccc(C(=N)N)cc2O)cc1`, the Potency is 3.98 µM (active) in [1]; 10 µM (active) in [8]; 12.6 µM (active) in [19]; 10 µM (active) in assay [10]; 3.98 µM (active) in assay [11]; 10 µM (active) in [12]. In addition, the Potency in [13] was 1.41 µM (active); in assay [2], 5.36 µM (active); in assay [14], 6.01 µM (active); in [3], 12 µM (active); in assay [4] it was 15.1 µM (active); in assay [20], 5.36 µM (active). In addition, the Potency in assay [15] is 11.2 µM (active); in [6], 5.01 µM (active); in assay [16] it was 10 µM (active); in assay [7], 10 µM (active); in assay [17] it was 11.2 µM (active); in assay [18], 15.8 µM (active).

For `CCOC(=O)C1=C(COCCN)NC(C)=C(C(=O)OC)C1c1ccccc1Cl` (configuration not stated), in assay [1], the Potency is 11.2 µM (active). The Potency entry in assay [8], in assay [19], in assay [10], in [11], in assay [12] and in assay [13] was “inactive” each time. The Potency entry in assay [2], in assay [3], in assay [4], in assay [5], in [20] and in assay [15] was “inactive” throughout. Further, the Potency result in assay [16], in [7], in assay [17] and in assay [18] was “inactive” throughout.

The values are drawn from PubChem BioAssay (NCATS).
